# From PubChem BioAssay (Tox21)
# Inconclusive results are not listed. Where a call stands in place of a potency, no number is given. Calls of active or inactive are those of the source. Calls follow the shape of the full dose curve.
# Assay: qHTS assay for small molecule agonists of the p53 signaling pathway - cell viability (AID 651633);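 also: p53RE-bla HCT reporter cells with a stable beta-lactamase p53 reporter; nearly all actives have a fitted effect of over 30% in size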
# Conditions: p53RE-bla HCT-116 viability, ATP luminescence, 16 h; series mostly up to 83.3 µM
# Excerpt: National Center for Advancing Translational Sciences [NCATS]
# NIH Chemical Genomics Center [NCGC]
# U.S. Environmental Protection Agency [EPA]
# National Institutes of Environmental Health Sciences [NIEHS]
# National Toxicology Program [NTP]
# U.S. Food and Drug Administration [FDA]
# p53, a tumor suppressor protein, is activated following cellular insult, including DNA damage and other cellular stresses. The activation of p53 regulates cell fate by inducing DNA repair, cell cycle arrest, apoptosis, or cellular senescence. The activation of p53, therefore, is a good indicator of DNA damage and other cellular stresses. […] The activation of the reporter gene under culture conditions can be detected by fluorescence intensity. This cell line was used to screen the Tox21 compound library in a 1536-well plate format and to identify agonists that activate the p53 signaling pathway.
# Tox21 Assay Protocol Summary:
# The p53RE-bla cells were dispensed at 4,000 cells/5 ul/well in 1536-well black wall/clear bottom plates using a Multidrop dispenser. After the assay plates were incubated at a 37 C/5% CO2 incubator for 5 hours, 23 nL of compounds dissolved in DMSO, positive controls or DMSO only was transferred to the assay plate by a pin tool. The plates were incubated at 37 C for 16 hours. After 1 uL of LiveBLAzerTM B/G FRET substrate was added using a Flying Reagent Dispenser, the plates were incubated at room temperature for 2 hours, and fluorescence intensity was measured by an Envision plate reader.
# For cell viability readout that measures cytotoxicity, 4 ul/well of CellTiter-Glo reagent was added into the assay plates using a Flying Reagent Dispenser. After 30 min incubation at room temperature, the luminescence intensity in the plates was measured using a ViewLux plate reader.
row,Structure (SMILES),Potency
1,Cn1c(N)nc2c3cccnc3ccc21,inactive
2,NC(=O)CS(=O)C(c1ccccc1)c1ccccc1 (stereo not given),inactive
3,CC1=C2[C@H]3OC(=O)[C@@H](C)[C@@H]3CC[C@@]2(C)C=CC1=O,inactive
4,N=C(N)[Se],inactive
5,CC1N=C(N)OC1c1ccccc1 (stereo not given),inactive
6,CCOC(=O)C(Cl)Cc1cc(-n2nc(C)n(C(F)F)c2=O)c(F)cc1Cl (stereo not given),inactive
7,CN(C)C(=O)Oc1cc(OC(=O)N(C)C)cc(C(O)CNC(C)(C)C)c1 (stereo not given),inactive
8,CCSC(=O)Cl,inactive
9,CC(C)(O)C(Cl)(Cl)Cl,inactive
10,O=c1[nH]oc2c1CCNC2,inactive
11,O=C(NC(=O)c1c(F)cccc1F)Nc1cc(Cl)c(F)c(Cl)c1F,inactive
12,O=C(O)CBr,inactive
13,COC1=CC(=O)O[C@@H](/C=C/c2ccccc2)C1,inactive
14,COc1ccc(C=O)cc1O,inactive
15,C=CC(=O)OCCN(C)C,inactive
16,CC(=NC#N)N(C)Cc1ccc(Cl)nc1,inactive
17,[P]#[In],inactive
18,Cl/C=C/CCl,inactive
19,CN1C(=O)COc2c(C(=O)NC3CN4CCC3CC4)cc(Cl)cc21 (stereo not given),inactive
20,C/C=C/CC#N,inactive

row,Structure (SMILES),Potency
1,CN1COCN(Cc2cnc(Cl)s2)/C1=N\[N+](=O)[O-],inactive
2,CCN[C@H](C)Cc1cccc(C(F)(F)F)c1,inactive
3,COc1ccc(CN2CCNCC2)c(OC)c1OC,inactive
4,CCOC(=O)c1ncn2c1CN(C)C(=O)c1c(I)cccc1-2,inactive
5,C#CCOC(=O)/C=C(C)/C=C/CC(C)CCCC(C)C (stereo not given),inactive
6,CC(C)(C)C(=O)C(Cl)Cl,inactive
7,[O-][Br+2]([O-])O,inactive
8,Cc1ccc(-c2nc3ccc(C)cn3c2CC(=O)N(C)C)cc1,inactive
9,CCC1(c2ccccc2)C(=O)N(COC)C(=O)N(COC)C1=O,inactive
10,CCCCCCC(=O)CCCCCC/C=C/C[C@@H](O)[C@H](O)[C@@](N)(CO)C(=O)O,inactive
11,CCC1(CC)C(=O)C=CNC1=O,inactive
12,COC(=O)c1ccc(CBr)cc1,inactive
13,CC(=O)CN(CC(C)=O)N=O,inactive
14,CCN(CCO)CCn1c(Cc2ccccc2)nc2c1c(=O)n(C)c(=O)n2C,inactive
15,CCOC(=O)N(C)N=O,inactive
16,C=CC=O,inactive
17,CC(O)CCl (stereo not given),inactive
18,CCOC(=O)NC(C)(C)Cc1ccc(Cl)cc1,inactive
19,CC(C)(C)NC[C@H](O)c1ccc(O)cc1Cl,inactive
20,COc1cc(CC(C)N)cc(OC)c1OC (stereo not given),inactive
